High-throughput results deposited in PubChem BioAssay by several laboratories.
An excerpt weighted towards active compounds, which were near 2.3% of everything screened.
MEKK3 PB1 HTS = raises or lowers MEK5 binding to the human MEKK3 PB1 domain; Q99759; bead-based flow cytometry, Alexa488-MEK5 binding to MEKK3; actives lie on both sides; 0 = blocked by unlabeled MEK5, 100 = vehicle; binding response (% of control), % at 10 µM; 290,000 compounds, 1.4% hits; AID 1529;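 active = binding response more than 3 SD above or below the average of its plate-row segment, actives on both sides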;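 also: Alexa488 bead fluorescence after subtracting the streptavidin-only scavenger bead signal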
Target sequence (Q99759 whole entry, looked up, the tested form may be a part): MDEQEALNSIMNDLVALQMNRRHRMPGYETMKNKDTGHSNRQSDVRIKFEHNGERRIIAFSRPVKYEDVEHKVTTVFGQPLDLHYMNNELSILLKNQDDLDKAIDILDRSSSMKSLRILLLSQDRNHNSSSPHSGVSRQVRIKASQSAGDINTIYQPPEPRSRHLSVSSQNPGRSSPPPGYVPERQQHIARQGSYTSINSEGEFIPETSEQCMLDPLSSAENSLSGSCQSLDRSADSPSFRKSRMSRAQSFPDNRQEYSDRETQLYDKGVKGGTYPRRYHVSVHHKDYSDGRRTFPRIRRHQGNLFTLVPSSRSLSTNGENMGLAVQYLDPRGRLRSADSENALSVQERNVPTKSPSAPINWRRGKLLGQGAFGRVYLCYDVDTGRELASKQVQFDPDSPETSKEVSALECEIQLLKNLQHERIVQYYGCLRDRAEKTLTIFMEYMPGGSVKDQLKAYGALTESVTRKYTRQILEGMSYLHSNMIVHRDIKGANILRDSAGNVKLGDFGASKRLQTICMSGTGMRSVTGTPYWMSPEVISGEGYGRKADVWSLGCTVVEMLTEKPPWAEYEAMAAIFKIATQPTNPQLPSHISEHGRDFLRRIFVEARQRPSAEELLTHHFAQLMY
UBC13 polyUb = inhibitors of human UBC13 polyubiquitin chain formation. TR-FRET. P61088. 330,000 compounds, 0.47% hits. inhibition, % at 20 µM; in the data active = inhibition above about 45%, passing the limit was not always enough
MEKK2mut PB1 HTS = signal of MEK5 binding to mutant human MEKK2 PB1 domain. bead flow cytometry, Alexa488-MEK5 binding to MEKK2 mutant. percent response, % at 10 µM. 290,000 compounds, 0.35% hits. AID 1530; in the data active = percent response above about 24%, passing the limit was not always enough
MEKK2 WT-MEK5 = raises or lowers MEK5 binding to wildtype human MEKK2 PB1 domain. bead flow cytometry, Alexa488-MEK5 binding to MEKK2 WT; actives lie on both sides. 290,000 compounds, 1.1% hits. binding response (% of control), % at 10 µM; in the data active = binding response below about 67% or above about 130%
MEKK2wt confirm = raises or lowers MEK5 binding to wildtype human MEKK2, retest; 5,900 compounds, 2.4% hits; shares compounds with MEKK3 PB1 HTS; bead flow cytometry, Alexa488-MEK5 binding to MEKK2 WT; actives lie on both sides; binding response (% of control), % at 10 µM; AID 1892; in the data active = binding response below about 16% or above about 210%; inactive = in between
MEKK2mut confirm = signal of MEK5 binding to mutant human MEKK2, retest; bead flow cytometry, Alexa488-MEK5 binding to MEKK2 mutant; 5,900 compounds, 2% hits; shares compounds with MEKK3 PB1 HTS; percent response, % at 10 µM; AID 1893; in the data active = percent response mostly above about 71%, no sharp cut-off; inactive = mostly below about 38%;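 also: higher means compound restores mutant binding toward wildtype level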
MEKK3 confirm = confirmation of inhibitors of MEK5 binding to human MEKK3; 5,900 compounds, 1.8% hits; binding response (% of control), % at 10 µM; shares compounds with MEKK3 PB1 HTS; bead flow cytometry, Alexa488-MEK5 binding to MEKK3; hits give low values; AID 1894;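 active = binding response below 72% of control, or above a set upper limit, though filed actives all read lower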;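 also: 100% = DMSO only wells and 0% = binding blocked by excess unlabeled MEK5; lower values mean stronger disruption of MEK5 binding to MEKK3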
Casp3 UBC13 ctr = counter-screen for UBC13 inhibitors: human caspase-3 inhibition. shares compounds with UBC13 polyUb. Recombinant caspase-3, Caspase-Glo 3/7 luminescence, 60 min. inhibition, % at 20 µM. 1,400 compounds, 4% hits. AID 488856;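 active = mean inhibition across replicates above about 26%, limit read from the data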;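 also: plate controls were DMSO with caspase-3 for no effect and DMSO wells lacking enzyme for full effect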
UBC13 confirm = human UBC13 polyubiquitin inhibition, confirmed. shares compounds with UBC13 polyUb. UBC13 polyubiquitination, TR-FRET, biochemical. inhibition, % at 10 µM. 1,400 compounds, 68% hits. AID 488859; in the data active = inhibition above about 45%
Active calls of the source: *; · = not tested or not shown; [ ] = dose if it differs, or a comment.

SMILES | MEKK3 PB1 HTS | UBC13 polyUb | MEKK2mut PB1 HTS | MEKK2 WT-MEK5 | MEKK2wt confirm | MEKK2mut confirm | MEKK3 confirm | Casp3 UBC13 ctr | UBC13 confirm
NC1=NC[C@@H](Cc2ccc(O)cc2)N1CCCCC1CCCCC1 | 106 | 66* | 12 | 134* | 121 | 8 | 102 | -1 | 41
O=C(CCl)Nc1cc(-c2ccccc2)nn1-c1ccccc1 | 98 | -1 | -1 | 102 | · | · | · | · | ·
O=C(COC(=O)Cc1ccccc1F)Nc1ccc2c(c1)OCO2 | 103 | -5 | 1 | 98 | · | · | · | · | ·
Oc1[nH]c2ccccc2c1N=NC(=S)N1CCOCC1 | 104 | 11 | 1 | 98 | · | · | · | · | ·
C#CCOCCOCCOCCNc1nc(N2CCN(C(=O)[C@H]([C@@H](C)CC)n3cc([C@@H](N)CC(C)C)nn3)CC2)nc(N2CCN(C(=O)[C@H](Cc3ccc(O)cc3)n3cc([C@@H](N)C(C)CC)nn3)CC2)n1 (some centres undefined) | 106 | 57* | 21 | 156* | 129 | 15 | 103 | 0 | 51*
c1ccc(CNc2nc(NCc3ccccc3)c3ccccc3n2)cc1 | 106 | 75* | 140* | 262* | 256* | 116* | 113 | -1 | 92*
CNC[C@@H](Cc1ccccc1)NC[C@@H](CC1CCCCC1)NCCCc1ccccc1 | 115 | 93* | 44* | 244* | 163 | 37 | 99 | -2 | 76*
CCN1CCN(Cc2ccc(NC(=O)c3cc(NC(=O)c4cc(-c5ccc(OC)cc5)n[nH]4)cc(OC)c3)cc2C(F)(F)F)CC1 | 125* | 61* | 167* | 167* | 312* | 173* | 117 | 2 | 44
COc1ccc(C(CCN2CCCC2)c2c(OC)cc(OC)c3c(-c4ccccc4)cc(=O)oc23)cc1 (centres undefined) | 108 | 67* | 20 | 152* | 164 | 45 | 114 | -4 | 37
CCSC1=NCCN1S(=O)(=O)c1ccc(Cl)cc1 | 109 | -14 | -12 | 100 | · | · | · | · | ·
CCCC(C(=O)NC1CCCC1)N(Cc1ccccc1Cl)C(=O)c1snc(C(N)=O)c1N (centres undefined) | 102 | 20 | 1 | 94 | · | · | · | · | ·
CC(=O)C1=C(O)C(=O)N(Cc2ccccc2)C1c1ccc(Br)cc1 (centres undefined) | 105 | -7 | 9 | 108 | · | · | · | · | ·
COc1ccc(C[C@H]2CN3C(=NC[C@@H]3C(C)C)N2CCNC(=O)c2ccc(C)c(Br)c2)cc1 | 103 | 60* | 32 | 154* | 157 | 66 | 110 | -4 | 34
COc1ccc(C[C@@H]2CN3C(=NC[C@@H]3Cc3ccc(O)cc3)N2C[C@H](C)NC(=O)CCC2CCCCC2)cc1 | 1.0*[inhibitor] | 56* | 9 | 135* | 155 | 53 | 107 | 0 | 38
CN(C)CCNc1ncnc2c1sc1nc(-c3ccccc3)c3c(c12)CCCC3 | 102 | 62* | 61* | 201* | 209* | 66 | 105 | 2 | 103*
CCN1CCN(Cc2ccc(NC(=O)c3cc(NC(=O)c4cncc(-c5cccs5)c4)cc(OC)c3)cc2C(F)(F)F)CC1 | 118 | 102* | 133* | 362* | 245* | 193* | 113 | -7 | 91*
Cc1ccc2c(c1)N(C(=O)CCC(=O)NCCCN1CCC(Cc3ccccc3)CC1)CCO2 | 103 | 62* | 25* | 142* | 159 | 39 | 112 | -5 | 56*
C#CCOCCOCCOCCNc1nc(N2CCN(C(=O)[C@H](CCC(=O)O)n3cc(C(N)Cc4ccc(O)cc4)nn3)CC2)nc(N2CCN(C(=O)[C@H](Cc3ccc(O)cc3)n3cc(C(N)[C@H](C)CC)nn3)CC2)n1 (some centres undefined) | 85 | -3 | 2 | 76 | · | · | · | · | ·
CCCCCCOc1ccc(/C(C)=N/NC2=NCCN2)cc1[N+](=O)[O-] | 109 | 94* | 46 | 203* | 226* | 68 | 112 | -9 | 98*
COc1ccc(-c2cc(C#N)nc(N3CCNCC3)n2)cc1 | 84 | 98* | 57* | 215* | 223* | 71* | 95 | -3 | 74*
COC(=O)c1cc(NC(=O)Cc2cc(OC)c(OC)c(OC)c2)cc(C(=O)OC)c1 | 108 | -6 | 0 | 105 | · | · | · | · | ·
COc1cc(C(CCN2CCCC2)c2c(OC)cc(OC)c3c(-c4ccccc4)cc(=O)oc23)cc(OC)c1OC (centres undefined) | 112 | 46* | 26* | 140* | 119 | 11 | 104 | 1 | 40
COc1ccc(C(CCN2CCCC(C)C2)c2c(OC)cc(OC)c3c(-c4ccccc4)cc(=O)oc23)cc1 (centres undefined) | 110 | 59* | 41* | 207* | 190 | 52 | 110 | 0 | 45*
CC(=O)OCCNc1cc(N2CCN(C)CC2)c2noc3c2c1C(=O)c1ccccc1-3 | 87 | · | 7 | 94 | · | · | · | · | ·
O=C1CN(C(=O)COC(=O)CNS(=O)(=O)/C=C/c2ccccc2)c2ccccc2N1 | 100 | 1 | -5 | 96 | · | · | · | · | ·
O=C(O)C1CSC(c2ccccc2Cl)N1C(=O)c1ccc(Cl)cc1 (centres undefined) | 112 | 2 | 4 | 109 | · | · | · | · | ·
COc1ccc(-c2cc(C(=O)NCc3ccco3)c3ccccc3n2)c(OC)c1 | 93 | 5 | -11 | 84 | · | · | · | · | ·
CN(C)c1ccc(O)c2c1CC1CC3C(N(C)C)C(=O)C(C(N)=O)=C(O)[C@@]3(O)C(=O)C1=C2O (some centres undefined) | 109 | 22 | 6 | 111 | · | · | · | · | ·
